Measured values published in PubChem BioAssay (NCI).
About 83,000 compounds went through this panel and 20% of them were active in at least one assay; those are over-represented in the sample as a whole.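 Percent growth is the endpoint: 0 to 100 indicates growth inhibition (40 means 60% inhibition), 0 means no net growth, and negative values indicate cell death.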 A number with no mark means an inactive call. Activity calls are given as the source filed them. How the source made its calls: active means growth percent below 10; inactive means the rest.

Assays:
Assay in all cases: NCI-60 one-dose screen, 48 h (100 = growth as untreated, 0 = no growth, -100 = all killed)
Conditions in all cases: 10 µM unless noted
HCT-15 colon = system: HCT-15 colon
HT29 colon = system: HT29 colon
SNB-75 CNS = system: SNB-75 CNS
SNB-19 CNS = system: SNB-19 CNS
U251 CNS = system: U251 CNS
PC-3 prostate = system: PC-3 prostate
SK-MEL-5 melanoma = system: SK-MEL-5 melanoma
UACC-62 melanoma = system: UACC-62 melanoma
SK-MEL-28 melanoma = system: SK-MEL-28 melanoma
SK-MEL-2 melanoma = system: SK-MEL-2 melanoma
EKVX NSCLC = system: EKVX NSCLC
SN12C renal = system: SN12C renal
UO-31 renal = system: UO-31 renal
TK-10 renal = system: TK-10 renal
ACHN renal = system: ACHN renal
CAKI-1 renal = system: CAKI-1 renal
A498 renal = system: A498 renal
CCRF-CEM leukemia = system: CCRF-CEM leukemia
MOLT-4 leukemia = system: MOLT-4 leukemia

Row | SMILES | growth (HCT-15 colon) | growth (HT29 colon) | growth (SNB-75 CNS) | growth (SNB-19 CNS) | growth (U251 CNS) | growth (PC-3 prostate) | growth (SK-MEL-5 melanoma) | growth (UACC-62 melanoma) | growth (SK-MEL-28 melanoma) | growth (SK-MEL-2 melanoma) | growth (EKVX NSCLC) | growth (SN12C renal) | growth (UO-31 renal) | growth (TK-10 renal) | growth (ACHN renal) | growth (CAKI-1 renal) | growth (A498 renal) | growth (CCRF-CEM leukemia) | growth (MOLT-4 leukemia)
1 | CC(c1ccccc1)N1C(=O)C(C2SC(=S)N(C(C)c3ccccc3)C2=O)SC1=S (centres undefined) | 54.9% | 72.5% | 89% | 78.6% | 85% | 84.7% | 99.3% | 77.7% | 86.6% | 101% | 94.4% | 85.5% | 66.5% | 106% | 74.4% | 66.6% | 106% | 54.1% | 78.8%
2 | N#CC1=C(N)Oc2ccc3ccccc3c2C1c1ccccc1Cl (centres undefined) | 24% | 22.2% | -2.04% (active) | 33.9% | 37.2% | 46.1% | 42.7% | 24.2% | 61.1% | 45.9% | 42.5% | 50% | 48.9% | 118% | 49.9% | 34.5% | 40.1% | 26.1% | 26.7%
3 | Cn1c2c(c3ccc(Cl)cc31)-n1cccc1C2=O | 83.5% | 70.8% | 87.5% | 85.5% | 89.3% | 101% | 98.4% | 89.8% | 109% | 84.6% | 86.4% | 74.5% | 57.5% | 88.2% | 78.2% | 83.2% | 89.6% | 85.7% | 64.2%
4 | NCCNc1nc(-c2ccccc2)nc2nc(-c3ccccc3)oc12 | 70% | 71.6% | 61.9% | 89.8% | 70.3% | 80.4% | 89.2% | 99.9% | 103% | 107% | 102% | 80.6% | 69.6% | 119% | 79% | 73.9% | 90% | 91.5% | 73.6%
5 | C#Cc1cccc(NC(=O)C2CCCN(C(=O)CCl)C2)c1 (centres undefined) | 25.2% [8.25 µM] | 83.9% [8.25 µM] | 91.9% [8.25 µM] | 85.7% [8.25 µM] | 72% [8.25 µM] | 96.2% [8.25 µM] | 19.4% [8.25 µM] | 44.2% [8.25 µM] | 102% [8.25 µM] | 75.7% [8.25 µM] | 95.7% [8.25 µM] | 9.7% [8.25 µM] (active) | -56.7% [8.25 µM] (active) | 98.9% [8.25 µM] | -96.3% [8.25 µM] (active) | 33.8% [8.25 µM] | 99.2% [8.25 µM] | -25.9% [8.25 µM] (active) | -7.04% [8.25 µM] (active)
6 | O=C1C(=O)N(CCCCn2cc(-c3ccccc3)nn2)c2ccccc21 | 105% | 112% | 95% | 99.7% | 107% | 94.3% | 100% | 95.7% | 113% | 122% | 93.9% | 94.3% | 75.3% | 136% | 103% | 92% | 110% | 97.2% | 101%
7 | O=C(/C=C/c1ccc2ccccc2c1)Nc1ncc(Cc2ccccc2)s1 | 55.7% | 69.5% | 34.4% | 69.5% | 25.8% | 71.2% | 92.8% | 59.8% | 85% | 98.1% | 71.4% | 43.9% | 43.5% | 22.6% | 6.83% (active) | 45.1% | 86.2% | 49.2% | 65.8%
8 | Cc1oc(-c2ccccc2Cl)cc1C(=O)Nc1ccc(S(N)(=O)=O)cc1 | 103% | 108% | 89.9% | 99.1% | 94.9% | 107% | 97.3% | 95.8% | 101% | 104% | 91.9% | 98.2% | 88.7% | 126% | 106% | 93.9% | 105% | 96.2% | 96.3%
9 | C=C(C)[C@@H]1CC[C@]2(/C=N/Nc3ccncc3)CC[C@]3(C)[C@H](CC[C@@H]4[C@@]5(C)CCCNC(C)(C)[C@@H]5CC[C@]43C)[C@@H]12 | 68.4% | 18.6% | 90.5% | 94.7% | 67.9% | 47.3% | 81.7% | 88.1% | 95.4% | 110% | 99.5% | 85.2% | 85% | 120% | 100% | 74.7% | 83.8% | 67.1% | 58%
10 | Cc1cc(C)n(Cc2cc(C(C)(C)C)cc(C(C)(C)C)c2)c(=O)c1C#N | 86.8% | 99.4% | 96.1% | 95.8% | 97.9% | 79% | 90.7% | 72.8% | 102% | 107% | 75.2% | 90% | 80.5% | 107% | 98.4% | 104% | 97% | 87.9% | 76.6%
11 | CC(=O)NC1=C(C#N)C(c2ccccc2Cl)c2c(ccc3ccccc23)O1 (centres undefined) | 32% | 51.6% | 30.1% | 58.1% | 69.3% | 60.6% | 56.7% | 36.6% | 66.4% | 59.2% | 63.5% | 70.8% | 49.8% | 141% | 65% | 37.2% | 56.2% | 60.8% | 50.2%
12 | COc1c(N)c2c(c([N+](=O)[O-])c1OC)C(=O)OC2 | 105% | 102% | 98.7% | 102% | 110% | 96.7% | 113% | 102% | 108% | 102% | 111% | 93.5% | 83.4% | 103% | 117% | 115% | 104% | 96.2% | 81.2%
13 | CCCC1CCCCN1C(=O)OCC(C)C (centres undefined) | 108% | 102% | 99.5% | 102% | 103% | 96.5% | 109% | 103% | 113% | 108% | 104% | 102% | 74.5% | 107% | 100% | 90.2% | 108% | 96.3% | 95.3%
14 | S=c1[nH]nc2ccccn12 | 101% | 87.5% | 88.7% | 110% | 114% | 108% | 92.3% | 108% | 109% | 95.3% | 102% | 106% | 87.7% | 85.7% | 102% | 102% | 100% | 101% | 80.7%
15 | Cc1ccc(S(=O)(=O)Nc2ccc(-c3cc(-c4cccc(F)c4)c(C#N)c(N)n3)cc2)cc1 | -23.3% (active) | -7.07% (active) | -11.7% (active) | 51.4% | 22.6% | 18.6% | 28.4% | -6.88% (active) | -33.3% (active) | 17.1% | 51.6% | 11.5% | -88.2% (active) | -70.8% (active) | -71.9% (active) | 10.9% | 68.1% | 7.69% (active) | 9.77% (active)
16 | CCN1CCN(C(=O)[C@@]2(C)CC[C@]3(C)CC[C@]4(C)C(=CC(=O)[C@@H]5[C@@]6(C)CC[C@H](OCCC#N)C(C)(C)[C@@H]6CC[C@]54C)[C@@H]3C2)CC1 | 69.5% | 42.6% | 59.9% | 103% | 64.2% | 72.1% | 90.2% | 87.1% | 67.7% | 93.5% | 85.7% | 83.1% | 69.8% | 93.4% | 98.3% | 80.2% | 101% | 63.4% | 62.8%
